# Results reported in PubChem BioAssay (Tox21).
# Several values for one entry are separate records, joined by “and”; a condition that tells them apart may be missing. Equal entries are not always repeated. Some structures have more than one record in an assay (separate samples or runs), and their calls can disagree. Activity calls are given as the source filed them. Where a call stands in place of a potency, no number is given. Unless noted, calls come from the whole dose curve; as a rule, active = well fitted curve in the direction sought with a large enough effect in the repeat runs; inconclusive = weak or mixed curves; inactive = no such curve, though single readings can be large; an effect the other way counts as inactive or inconclusive. Positions of bridges follow the written chain, without caps; N, C: chain ends. Non-standard residues stand in square brackets, D forms with d. Residues, ends and D or L forms follow the SMILES beside them. *: point of attachment. X1 = CC[C@@H](C)[C@@H](N)C1=N[C@H](C(=O)*)CS1; d(aIle) = CC[C@H](C)[C@@H](N)C(=O)O; dOrn = NCCC[C@@H](N)C(=O)O
# Key:
# [1] = qHTS assay for identifying genotoxic compounds that show differential cytotoxicity against isogenic chicken DT40 cell lines with known DNA damage response pathways - wild type cell line (AID 743012); note: nearly all actives have a fitted effect of over 60% in size; note: potency is the fitted concentration of half-maximal effect
# Summary of the method: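 Endpoint: CellTiter-Glo luminescence, 30 min RT. Cells: wild type DT40, 300/well. Exposure: compounds in DMSO, 40 h, 37 C/5% CO2, after ~0.5 h pre-incubation.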
# [2] = qHTS assay for identifying genotoxic compounds that show differential cytotoxicity against isogenic chicken DT40 cell lines with known DNA damage response pathways - Rev3 mutant cell line (AID 743014); note: nearly all actives have a fitted effect of over 55% in size; note: potency is the fitted concentration of half-maximal effect
# [3] = qHTS assay for identifying genotoxic compounds that show differential cytotoxicity against isogenic chicken DT40 cell lines with known DNA damage response pathways - Rad54/Ku70 mutant cell line (AID 743015); note: nearly all actives have a fitted effect of over 60% in size; note: potency is the fitted concentration of half-maximal effect
# [4] = qHTS assay to identify small molecule antagonists of the androgen receptor (AR) signaling pathway - cell viability counter screen (AID 743033; note: nearly all actives have a fitted effect of over 45% in size)
# [5] = qHTS assay to identify small molecule antagonists of the androgen receptor (AR) signaling pathway using the MDA cell line - cell viability counter screen (AID 743041; note: nearly all actives have a fitted effect of over 45% in size; note: potency is the fitted concentration of half-maximal effect)
# Summary of the method: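 Using the breast carcinoma line MDA-kb2 AR-luc, test chemicals were co-incubated with R1881 for 16 h; CellTiter-Fluor reagent, added at 15.5 h, provided a fluorescence measure of live cells.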
# [6] = qHTS assay to identify small molecule antagonists of the thyroid receptor (TR) signaling pathway - cell viability counter screen (AID 743064); note: nearly all actives have a fitted effect of over 50% in size; note: potency is the fitted concentration of half-maximal effect
# Summary of the method: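 GH3.TRE-Luc cells, 4 h pre-plating; cpd + T3 1 nM final; 37 °C 23.5 h; CellTiter-Fluor 30 min; fluorescence read.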
# [7] = qHTS assay to identify small molecule antagonists of the thyroid receptor (TR) signaling pathway (AID 743065); note: nearly all actives have a fitted effect of over 55% in size; note: potency is the fitted concentration of half-maximal effect
# Summary of the method: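 Antagonism measured as loss of luciferase signal in GH3 cells stably carrying a TRE-luciferase reporter, co-treated with compound and T3 (1 nM final) for 23.5 h at 37 C. Viability was read in the same well by CellTiter-Fluor.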
# [8] = test system: thyroid hormone receptor (rat, GH3 cells); experiment: qHTS assay to identify small molecule agonists of the thyroid receptor (TR) signaling pathway (AID 743066; calls by dose curve)
# [9] = molecular target: Estrogen receptor (Homo sapiens) (UniProt P03372); experiment: qHTS assay to identify small molecule antagonists of the estrogen receptor alpha (ER-alpha) signaling pathway (AID 743069; active = well fitted curve in the direction sought with a large enough effect in the signal ratio in the repeat runs, not every such curve was filed as active; inconclusive = weak or mixed curves, or effect the other way; inactive = no such curve, though single readings can be large or run the other way; the % refers to the signal ratio; note: potency is the fitted concentration of half-maximal effect)
# Summary of the method: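 Fluorescence intensity from a beta-lactamase FRET substrate served as the read-out. Cells: HEK293 with stably integrated ER-alpha-UAS-bla reporter. Agonist 17beta-estradiol was co-added with compounds; incubation 18 hr at 37C, substrate 2 hr at room temperature.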
# [10] = molecular target: Estrogen receptor (Homo sapiens) (UniProt P03372); experiment: qHTS assay to identify small molecule agonists of the estrogen receptor alpha (ER-alpha) signaling pathway (AID 743075; calls by dose curve; note: potency is the fitted concentration of half-maximal effect)
# [11] = qHTS assay to identify small molecule antagonists of the estrogen receptor alpha (ER-alpha) signaling pathway using the BG1 cell line (AID 743080; calls by dose curve; note: nearly all actives have a fitted effect of over 25% in size; note: potency is the fitted concentration of half-maximal effect)
# Summary of the method: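 Antagonist mode: compounds in DMSO were pinned onto BG1-Luc-4E2 cells alongside 17beta-estradiol agonist, incubated 21.5 h, and ERE-driven luciferase measured with ONE-Glo. Cytotoxicity was multiplexed using CellTiter-Fluor fluorescence.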
# [12] = qHTS assay to identify small molecule antagonists of the estrogen receptor alpha (ER-alpha) signaling pathway using the BG1 cell line - cell viability counter screen (AID 743081);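 note: compound given together with 17beta-estradiol as the ER stimulus; nearly all actives have a fitted effect of over 45% in size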; note: potency is the fitted concentration of half-maximal effect
# Aromatase (Homo sapiens) = Aromatase (Homo sapiens) (UniProt P11511); experiment: qHTS assay to identify aromatase inhibitors (AID 743083); note: nearly all actives have a fitted effect of over 55% in size; note: potency is the fitted concentration of half-maximal effect
# [13] = qHTS assay to identify small molecule antagonists of the estrogen receptor alpha (ER-alpha) signaling pathway - cell viability counter screen (AID 743074; calls by dose curve; note: nearly all actives have a fitted effect of over 45% in size; note: potency is the fitted concentration of half-maximal effect)
# [14] = molecular target: Estrogen receptor (Homo sapiens) (UniProt P03372); experiment: qHTS assay to identify small molecule agonists of the estrogen receptor alpha (ER-alpha) signaling pathway using the BG1 cell line (AID 743079); note: nearly all actives have a fitted effect of over 20% in size; note: potency is the fitted concentration of half-maximal effect
# [15] = molecular target: Androgen receptor (Homo sapiens) (UniProt P10275); experiment: qHTS assay to identify small molecule antagonists of the androgen receptor (AR) signaling pathway (AID 743035; active = well fitted inhibition curve with a large enough effect in the signal ratio in the repeat runs, not every such curve was filed as active; inconclusive = weak or mixed curves, or effect the other way; inactive = no such curve, though single readings can be large or run the other way; the % refers to the signal ratio; note: potency is the fitted concentration of half-maximal effect)
# Summary of the method: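 R1881 agonist challenge of a HEK293 UAS-beta-lactamase AR reporter line in the presence of compound (16 h, 37C); signal taken as FRET fluorescence after 2 h with LiveBLAzer B/G substrate at room temperature.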
# [16] = molecular target: Androgen receptor (Homo sapiens) (UniProt P10275); experiment: qHTS assay to identify small molecule agonists of the androgen receptor (AR) signaling pathway (AID 743036; active = well fitted activation curve with a large enough effect in the signal ratio in the repeat runs, with a control signal flat, not every such curve was filed as active; inconclusive = weak or mixed curves, or effect the other way; inactive = no such curve, though single readings can be large or run the other way; the % refers to the signal ratio)
# Summary of the method: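 AR-bla HEK293 cells, 2,000/well; 4 h preincubation 37C/5% CO2; compound (DMSO) 16 h at 37C; LiveBLAzer B/G FRET substrate 2 h RT; fluorescence intensity read-out.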
# [17] = molecular target: Androgen receptor (Homo sapiens) (UniProt P10275); experiment: qHTS assay to identify small molecule agonists of the androgen receptor (AR) signaling pathway using the MDA cell line (AID 743040; note: nearly all actives have a fitted effect of over 20% in size)
# Summary of the method: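 Stable MMTV-luciferase reporter in MDA-kb2 cells; note the promoter carries GR as well as AR response elements. 16 h compound treatment, 37C, 0% CO2; ONE-Glo luminescence endpoint.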
# [18] = molecular target: Androgen receptor (Homo sapiens) (UniProt P10275); experiment: qHTS assay to identify small molecule antagonists of the androgen receptor (AR) signaling pathway using the MDA cell line (AID 743042; note: nearly all actives have a fitted effect of over 55% in size)
# Summary of the method: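 Antagonist mode: compounds plus R1881 agonist added to MDA-kb2 AR-luc cells, incubated 16 h at 37C. Luciferase reporter luminescence quantified, with multiplexed CellTiter-Fluor readout for cell viability.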
# Chain of Androgen receptor (Homo sapiens) (P10275 whole entry, looked up): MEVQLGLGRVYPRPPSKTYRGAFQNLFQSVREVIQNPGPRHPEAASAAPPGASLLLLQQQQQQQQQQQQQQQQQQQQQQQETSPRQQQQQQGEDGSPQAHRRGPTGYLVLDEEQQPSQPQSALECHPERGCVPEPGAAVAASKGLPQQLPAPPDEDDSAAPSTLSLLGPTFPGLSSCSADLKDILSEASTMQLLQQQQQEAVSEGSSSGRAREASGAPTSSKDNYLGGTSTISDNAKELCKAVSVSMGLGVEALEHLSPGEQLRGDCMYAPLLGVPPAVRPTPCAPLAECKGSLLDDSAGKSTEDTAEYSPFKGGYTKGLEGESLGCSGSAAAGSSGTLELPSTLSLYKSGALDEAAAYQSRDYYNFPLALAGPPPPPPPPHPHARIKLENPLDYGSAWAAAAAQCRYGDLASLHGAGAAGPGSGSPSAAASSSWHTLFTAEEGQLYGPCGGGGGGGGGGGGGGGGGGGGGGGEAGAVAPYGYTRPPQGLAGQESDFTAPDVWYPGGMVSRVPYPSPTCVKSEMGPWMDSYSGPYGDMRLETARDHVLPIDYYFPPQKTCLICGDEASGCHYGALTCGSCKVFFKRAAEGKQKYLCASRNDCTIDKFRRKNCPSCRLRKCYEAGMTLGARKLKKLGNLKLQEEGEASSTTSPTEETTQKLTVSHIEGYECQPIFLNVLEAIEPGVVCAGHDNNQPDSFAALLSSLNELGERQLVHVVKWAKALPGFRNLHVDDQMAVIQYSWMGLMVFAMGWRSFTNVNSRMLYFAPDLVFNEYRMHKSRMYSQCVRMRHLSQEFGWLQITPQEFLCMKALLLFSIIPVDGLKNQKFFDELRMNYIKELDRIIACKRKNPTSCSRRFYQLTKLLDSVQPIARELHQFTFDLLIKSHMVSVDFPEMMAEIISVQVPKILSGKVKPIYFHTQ
# Chain of Aromatase (Homo sapiens) (P11511 whole entry, looked up): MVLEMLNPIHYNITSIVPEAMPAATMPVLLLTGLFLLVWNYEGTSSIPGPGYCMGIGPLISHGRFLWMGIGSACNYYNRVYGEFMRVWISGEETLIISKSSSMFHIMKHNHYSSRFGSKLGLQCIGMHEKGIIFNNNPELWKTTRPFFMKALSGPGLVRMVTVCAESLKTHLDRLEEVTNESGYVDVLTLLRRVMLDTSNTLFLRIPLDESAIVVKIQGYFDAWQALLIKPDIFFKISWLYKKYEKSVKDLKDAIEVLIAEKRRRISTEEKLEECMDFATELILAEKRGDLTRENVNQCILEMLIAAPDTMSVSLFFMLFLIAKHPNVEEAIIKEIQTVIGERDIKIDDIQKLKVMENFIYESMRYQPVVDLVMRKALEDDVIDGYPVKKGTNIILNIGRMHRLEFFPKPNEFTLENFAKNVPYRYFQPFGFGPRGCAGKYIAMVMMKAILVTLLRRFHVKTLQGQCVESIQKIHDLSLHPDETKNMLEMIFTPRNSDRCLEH
# Chain of Estrogen receptor (Homo sapiens) (P03372 whole entry, looked up): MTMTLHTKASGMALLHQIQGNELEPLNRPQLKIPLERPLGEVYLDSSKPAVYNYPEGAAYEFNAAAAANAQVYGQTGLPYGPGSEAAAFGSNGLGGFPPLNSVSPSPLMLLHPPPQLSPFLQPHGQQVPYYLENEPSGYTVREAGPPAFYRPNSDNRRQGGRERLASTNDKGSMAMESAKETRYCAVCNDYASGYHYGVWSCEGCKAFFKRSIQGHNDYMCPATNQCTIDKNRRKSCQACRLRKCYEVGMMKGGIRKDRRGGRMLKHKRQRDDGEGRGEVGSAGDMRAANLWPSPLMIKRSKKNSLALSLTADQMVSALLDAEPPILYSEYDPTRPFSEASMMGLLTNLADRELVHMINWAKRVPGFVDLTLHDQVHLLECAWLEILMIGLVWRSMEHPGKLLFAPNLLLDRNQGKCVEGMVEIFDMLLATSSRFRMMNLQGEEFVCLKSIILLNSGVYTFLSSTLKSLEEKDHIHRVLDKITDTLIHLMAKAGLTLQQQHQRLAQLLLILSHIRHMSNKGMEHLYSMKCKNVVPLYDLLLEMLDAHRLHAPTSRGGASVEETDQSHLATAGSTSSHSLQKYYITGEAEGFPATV
Compound,Potency [1],Potency [2],Potency [3],Potency [4],Potency [5],Potency [6],Potency [7],Potency [8],Potency [9],Potency [10],Potency [11],Potency [12],Potency (Aromatase (Homo sapiens)),Potency [13],Potency [14],Potency [15],Potency [16],Potency [17],Potency [18]
CC(Cc1ccc(O)c(O)c1)C(C)Cc1ccc(O)c(O)c1 (configuration not stated),13.7 µM (active),30.6 µM (active),15.4 µM (active),inactive,inactive,13.7 µM (active),7.7 µM (active),inactive,54.9 µM [inconclusive] (active),0.0174 µM [inconclusive] (active),inactive,inactive,inactive,,,,,,
CC[C@@H](C)[C@@H](N)C1=N[C@H](C(=O)N[C@@H](CC(C)C)C(=O)N[C@@H](CCC(=O)O)C(=O)N[C@@H](C(=O)N[C@@H]2CCCCNC(=O)[C@@H](CC(N)=O)NC(=O)[C@@H](CC(=O)O)NC(=O)[C@@H](Cc3cnc[nH]3)NC(=O)[C@@H](Cc3ccccc3)NC(=O)[C@@H]([C@H](C)CC)NC(=O)[C@@H](CCCN)NC2=O)[C@@H](C)CC)CS1 (X1-LE[d(aIle)][dK][dOrn][dI][dF][dH][dD][dN]; lactam 4-C),inactive,inactive,inactive,,inactive,inactive,inactive,inactive,inactive,inactive,inactive,inactive,inactive,inactive,4.03 µM (active) and inactive,,,,
CCC(C)(C)c1ccc(CC(C)CN2C[C@@H](C)O[C@@H](C)C2)cc1 (some centres not stated),0.841 µM (active),0.668 µM (active),0.841 µM (active),inactive,,11.9 µM (active),,,,inactive,29.8 µM (active),inactive,,,,,,,
CCCCCCCCCCCCCCCC(=O)OC[C@H](COP(=O)([O-])OCC[N+](C)(C)C)OC(=O)CCCCCCCCCCCCCCC,inactive,inactive,inactive,inactive,inactive,inactive,inactive,inactive,inactive,inactive,inactive,inactive,inactive,inactive,inactive,inactive,inactive,inactive,inactive
CN(Cc1ccccc1)Cc1ccccc1,inactive,inactive,inactive,,inactive,inactive,inactive,inactive,inactive,inactive,inactive,inactive,inactive,inactive,inactive,,,,
CCN(CC)CC#CCOC(=O)C(O)(c1ccccc1)C1CCCCC1 (configuration not stated),11.9 µM (active),13.3 µM (active),26.6 µM (active),inactive,inactive,13.3 µM (active),,inactive,,,,9.44 µM (active),inactive,inactive,,,,,
C=CC1=C(C(=O)O)N2C(=O)[C@@H](NC(=O)/C(=N\O)c3csc(N)n3)[C@H]2SC1 (stereo in doubt),inactive,inactive,inactive,,inactive,inactive,inactive,inactive,inactive,inactive,inactive,inactive,inactive,inactive,inactive,inactive,inactive,inactive,inactive
CCCCCCCCOC(=O)c1cc(O)c(O)c(O)c1,0.545 µM (active),1.37 µM (active),0.611 µM (active),,48.6 µM (active),2.17 µM (active),1.93 µM (active),,61.6 µM [cytotoxic] (active),,,,34.4 µM (active),,,,,,
CC(=O)OCC(=O)[C@@]1(O)CC[C@H]2[C@@H]3C[C@H](C)C4=CC(=O)C=C[C@]4(C)[C@H]3[C@@H](O)C[C@@]21C,inactive,,,inactive,inactive,inactive,inactive,inactive,,inactive,,inactive,inactive,inactive,18.8 µM (active),,,,
CCOc1ccc(NC(=S)Nc2ccc(OCC)cc2)cc1,inactive,inactive,,inactive,inactive,inactive,inactive,inactive,inactive,inactive,inactive,inactive,inactive,inactive,inactive,,,,
O=C1c2ccccc2C(=O)C1c1ccc(F)cc1,inactive,,inactive,inactive,inactive,inactive,,inactive,inactive,inactive,inactive,inactive,inactive,,inactive,inactive,inactive,inactive,inactive
CCCCC/C=C\C=C\C(=O)OCC,12.7 µM (active),16 µM (active),12.7 µM (active),,,31.9 µM (active),28.4 µM (active),,,inactive,,inactive,,inactive,inactive,,,,
COc1ccc(/C=C/C(=O)Nc2ccccc2C(=O)O)cc1OC,inactive,,,inactive,inactive,inactive,4.73 µM (active),inactive,inactive,inactive,8.41 µM (active),inactive,inactive,inactive,inactive,,,inactive,inactive
Cc1ccc(C(C)(C)c2ccc(C)cc2)cc1,inactive,inactive,,inactive,inactive,inactive,inactive,inactive,inactive,inactive,inactive,inactive,inactive,inactive,inactive,,,,
O=C1CCC/C=C\CCCCCCCCCC1,inactive,,,,inactive,,,inactive,,,,inactive,30.6 µM (active),inactive,,,,,
CCC(=O)OC(OP(=O)(CCCCc1ccccc1)CC(=O)N1C[C@H](C2CCCCC2)C[C@H]1C(=O)O)C(C)C (some centres not stated),inactive,,inactive,inactive,inactive,inactive,,inactive,inactive,inactive,inactive,inactive,inactive,inactive,inactive,,,,
CC(O)(c1ccc(Cl)cc1)c1ccc(Cl)cc1,,,,,inactive,,,inactive,,inactive,,inactive,61.1 µM (active),inactive,inactive,,,,
Clc1nc(C(Cl)(Cl)Cl)c(Cl)c(Cl)c1Cl,21.7 µM (active),19.3 µM (active),27.3 µM (active),,,21.7 µM (active),17.2 µM (active),inactive,,inactive,,inactive,,inactive,,,,,
C[C@@H]1O[C@@H](OC[C@H]2O[C@@H](Oc3c(-c4ccc(OCCO)c(OCCO)c4)oc4cc(OCCO)cc(O)c4c3=O)[C@H](O)[C@@H](O)[C@@H]2O)[C@H](O)[C@H](O)[C@H]1O,inactive,,inactive,inactive,inactive,,inactive,inactive,,,,inactive,inactive,inactive,,inactive,inactive,inactive,inactive
C=C(Nc1ccc(OCC)cc1)Nc1ccc(OCC)cc1,29.8 µM (active) and 23.7 µM (active),,23.7 µM (active),,inactive,inactive,inactive,inactive,inactive,inactive,inactive,inactive,inactive,inactive,inactive,,,,
CON=C1C[C@]2(C[C@@H]3C[C@@H](C/C=C(\C)C[C@@H](C)/C=C/C=C4\CO[C@@H]5[C@H](O)C(C)=C[C@@H](C(=O)O3)[C@]45O)O2)O[C@H](/C(C)=C/C(C)C)[C@H]1C,13.3 µM (active) and 16.8 µM (active),,10.6 µM (active) and 13.3 µM (active),inactive,inactive,5.31 µM (active),3.76 µM (active) and 5.31 µM (active),,,,,,inactive,6.01 µM (active) and 23.9 µM (active),,7.56 µM (active),,,inactive
Nc1ccc(N)c([N+](=O)[O-])c1,,,,,,,inactive,inactive,,,,,inactive,,,,,,
S=C1NC=NC2N=CNC12 (configuration not stated),54.5 µM (active),48.6 µM (active),,,inactive,inactive,,inactive,,,,inactive,inactive,11 µM (active),,,,,
CS(=O)(=O)c1ccc([C@@H](CC2CCCC2)C(=O)Nc2cnccn2)cc1Cl,,,,,,,,inactive,,,,,inactive,,,,,,
SC1CCCCC1,inactive,inactive,inactive,,inactive,inactive,inactive,inactive,,,,inactive,inactive,inactive,,,,,
COc1cc2c(cc1O)CCN[C@]21CS[C@@H]2c3c(OC(C)=O)c(C)c4c(c3[C@H](COC1=O)N1[C@@H]2[C@H]2c3c(cc(C)c(OC)c3O)C[C@@H]([C@@H]1O)N2C)OCO4,0.9 nM (active) and 2.4 nM (active),0.0486 µM (active),0.0001 µM (active),,inactive,2.4 nM (active) and 4.3 nM (active),,,33.8 nM [inconclusive] (active) and 49 nM [inconclusive] (active),inactive,26.6 nM (active) and 43.3 nM (active),26.6 µM (active) and 13.7 µM (active),29.8 nM (active) and 48.6 nM (active),,,,,,
